In ChEMBL document CHEMBL3988442, “University of Dundee, Small-Polar-MMV Screening Library” (2021):
Potency and affinity values are given separately.

Molecular target: Protein translocase subunit SecA (Escherichia coli (strain K12)) (UniProt P10408)
Assay: Assay to Identify E. coli SecA ATPase Inhibitors
Type: functional
Design: scale not given: direction of the effect not stated beside the values
Conditions: 30 µM

Sequence of Protein translocase subunit SecA (Escherichia coli (strain K12)) (P10408 whole entry): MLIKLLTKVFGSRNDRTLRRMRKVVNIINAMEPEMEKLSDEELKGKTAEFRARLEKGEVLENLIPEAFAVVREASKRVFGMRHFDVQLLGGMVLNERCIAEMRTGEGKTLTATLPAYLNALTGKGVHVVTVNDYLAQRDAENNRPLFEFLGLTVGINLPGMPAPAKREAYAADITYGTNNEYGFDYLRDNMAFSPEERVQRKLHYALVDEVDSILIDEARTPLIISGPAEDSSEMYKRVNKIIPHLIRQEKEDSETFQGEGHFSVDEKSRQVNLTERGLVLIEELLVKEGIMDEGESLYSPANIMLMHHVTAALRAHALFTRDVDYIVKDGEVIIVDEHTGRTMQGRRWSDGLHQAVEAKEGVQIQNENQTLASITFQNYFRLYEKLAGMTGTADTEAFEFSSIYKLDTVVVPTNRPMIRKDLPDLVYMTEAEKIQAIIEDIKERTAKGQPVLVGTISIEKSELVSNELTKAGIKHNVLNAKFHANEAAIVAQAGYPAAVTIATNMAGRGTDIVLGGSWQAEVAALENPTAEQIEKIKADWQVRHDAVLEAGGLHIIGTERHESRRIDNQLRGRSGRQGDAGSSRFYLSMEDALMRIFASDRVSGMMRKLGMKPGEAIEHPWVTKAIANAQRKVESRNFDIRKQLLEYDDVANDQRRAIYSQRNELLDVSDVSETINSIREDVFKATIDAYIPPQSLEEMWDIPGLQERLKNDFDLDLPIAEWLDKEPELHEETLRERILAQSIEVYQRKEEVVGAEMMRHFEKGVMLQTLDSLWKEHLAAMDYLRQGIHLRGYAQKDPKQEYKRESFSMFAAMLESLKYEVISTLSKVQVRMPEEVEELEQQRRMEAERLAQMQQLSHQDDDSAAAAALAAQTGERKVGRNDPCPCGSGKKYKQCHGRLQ

SMILES	Percent Effect [%]
CN1CC(=O)N(c2cnn(C)c2)CC12CCN(Cc1ccccc1)C2 (stereo not drawn)	-4.4
NC(=O)C(CNC(=O)Cc1ccc(F)cc1)Cc1ccc(F)cc1 (stereo not drawn)	-4.48
O=C(N1CCOCC1)N1CCc2ncnc(NC3CC3)c2CC1	-0.799
Cn1cccc1C(=O)N1CCn2cc(CNC(=O)CC3CC3)nc2C1	-2.92
Clc1cc(CN2CCCC2Cn2cncn2)c2ncccc2c1 (stereo not drawn)	-4.67
CCc1nnc2n1CCN(Cc1csc(-c3cnn(C)c3)n1)C2	-3.51
COc1ccc(C(CNC(=O)Nc2cn[nH]c2)N2CCOCC2)cc1 (stereo not drawn)	-3.98
Cc1nn(C)c(C)c1C1CCCN1CC(=O)Nc1ccncc1 (stereo not drawn)	-3.89
Cc1nn(C)c(N(C)C)c1CNC1CCc2c(F)cccc21 (stereo not drawn)	0.322
Cc1ccccc1C(=O)CN1C(=O)c2ccccc2CS1(=O)=O	-2.33
CS(=O)(=O)N1CCC(C(=O)NC(Cc2ccsc2)c2ccccn2)CC1 (stereo not drawn)	-4.27
COc1cccc(Cc2nnc(SC3CCOC3=O)o2)c1 (stereo not drawn)	-4.53
Cc1ccc(N2CCC3(CC2)CC(OCC(=O)N(C)C)CO3)nn1 (stereo not drawn)	-2.67
CC(NC(=O)NCc1cccnc1N1CCCCC1)c1nccs1 (stereo not drawn)	-4.11
CCc1ccc(NS(=O)(=O)CC2=NC(=O)n3cccc3C2=O)cc1	1.25
c1ncn(CC2CCCN(Cc3nc(C4CC4)no3)C2)n1 (stereo not drawn)	-5.67
N#Cc1ccc(C(=O)N2CCC3(CC2)C(=O)Nc2ccccc23)cn1	-4.93
Cc1ccc(-c2nc(CNCCn3cccn3)cs2)o1	1.6
Cc1cnc2n(c1=O)CC(C(=O)Nc1ccccc1Cl)CS2 (stereo not drawn)	-2.2
CCn1c(N)nc2cc(C(=O)NCCc3ccccc3C)cnc21	-2.81

SMILES	Percent Effect [%]
O=C(NCCCN1CCCC1)c1n[nH]c(=O)c2ccccc12	-2.88
Cc1nc(CN2CCCC(NCCOCC(F)(F)F)C2)no1 (stereo not drawn)	-6.82
O=C1C[C@H]2[C@@H](CCN2C(=O)c2ccccc2)N1CCN1CCOCC1	-2.13
CC(C)Oc1ncccc1CNC(=O)N1CCC(C(N)=O)C1 (stereo not drawn)	-6.99
CNc1nc2c(c(C(=O)N3CCCC3)n1)CN(Cc1nccn1C)CC2	-4.21
CC(C)NC(=O)c1sccc1N(C)S(=O)(=O)c1ccc(Cl)cc1	2.02
COc1nn(C)c2c1CCCN(C(=O)c1ccccc1)C2	-4.93
COCC(=O)N1CC[C@@H]2O[C@H](COCc3ccncc3)CC[C@@H]21	-3.69
Fc1ccc(-c2cnc(CN3CCCC3Cn3cccn3)o2)cc1 (stereo not drawn)	-4.06
O=C(C1CC=CC1)N1CCc2c(COCc3ccncc3)cncc2C1	0.346
O=C(NCC(F)(F)F)NC1CCCc2c1cnn2CCO (stereo not drawn)	-4.5
O=C(CCOc1ccccc1)N1CCC(Nc2cccnn2)CC1	-6.73
Cc1cc(CN2CCN(c3ccc4nncn4n3)C(C)C2)no1 (stereo not drawn)	-6.67
Cc1n[nH]c(C)c1C1COCCN1C(=O)Cc1cccc(F)c1 (stereo not drawn)	1.02
CCC(C)(NCC(=O)Nc1ccccc1)c1nc(C)cs1 (stereo not drawn)	-2.41
Cc1ccc(-c2nnc(CN3CCc4cnc(C)nc4C3)o2)cc1	-4.56
Cc1cccc2c1OCCC2NCc1c(C)nn(C)c1N(C)C (stereo not drawn)	1.41
CC(C#N)CSc1ccccc1NCC(=O)NCc1ccccc1 (stereo not drawn)	-3.57
O=C(Cn1cc(I)cn1)N1CCCC1	0.0934

Molecular target: T1, Ubiquitin-activating enzyme e1, putative (Leishmania donovani (strain BPK282A1)) (UniProt E9BSI1)
T1 sequence (whole entry): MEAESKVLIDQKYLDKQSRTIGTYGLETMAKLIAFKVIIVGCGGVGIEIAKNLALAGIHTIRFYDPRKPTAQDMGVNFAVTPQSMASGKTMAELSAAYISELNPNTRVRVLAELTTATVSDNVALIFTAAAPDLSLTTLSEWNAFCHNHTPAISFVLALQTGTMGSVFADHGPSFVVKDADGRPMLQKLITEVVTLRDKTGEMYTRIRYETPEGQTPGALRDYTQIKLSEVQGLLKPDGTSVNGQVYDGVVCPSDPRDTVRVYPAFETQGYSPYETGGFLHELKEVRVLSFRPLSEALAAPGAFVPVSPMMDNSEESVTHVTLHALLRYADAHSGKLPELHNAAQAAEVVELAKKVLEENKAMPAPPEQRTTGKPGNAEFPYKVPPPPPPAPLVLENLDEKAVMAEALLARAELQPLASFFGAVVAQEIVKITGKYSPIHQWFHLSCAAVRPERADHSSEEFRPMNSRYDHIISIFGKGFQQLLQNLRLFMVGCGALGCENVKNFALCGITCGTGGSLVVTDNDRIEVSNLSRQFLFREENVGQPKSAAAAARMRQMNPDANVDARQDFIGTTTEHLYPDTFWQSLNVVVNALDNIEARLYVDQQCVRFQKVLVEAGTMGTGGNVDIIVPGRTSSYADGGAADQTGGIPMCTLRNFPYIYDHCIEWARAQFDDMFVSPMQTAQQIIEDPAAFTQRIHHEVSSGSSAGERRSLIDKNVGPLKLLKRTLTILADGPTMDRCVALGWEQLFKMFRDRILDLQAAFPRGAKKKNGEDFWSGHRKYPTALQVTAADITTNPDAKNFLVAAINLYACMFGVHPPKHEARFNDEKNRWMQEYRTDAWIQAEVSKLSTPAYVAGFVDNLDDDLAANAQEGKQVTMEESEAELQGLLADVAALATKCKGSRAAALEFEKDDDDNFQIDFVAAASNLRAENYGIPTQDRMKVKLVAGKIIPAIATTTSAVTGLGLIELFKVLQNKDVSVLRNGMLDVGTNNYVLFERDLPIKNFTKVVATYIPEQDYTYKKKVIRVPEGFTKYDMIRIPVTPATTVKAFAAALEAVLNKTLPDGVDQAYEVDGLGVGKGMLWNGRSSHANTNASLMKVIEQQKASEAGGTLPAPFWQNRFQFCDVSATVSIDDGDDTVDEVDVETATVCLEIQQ
Assay: Leishmania donovani Ubiquitin Activating Enzyme (LdE1)
Type: functional
Design: scale not given: direction of the effect not stated beside the values
Conditions: 30 µM

SMILES	Percent Effect [%]
CN1CC(=O)N(c2cnn(C)c2)CC12CCN(Cc1ccccc1)C2 (stereo not drawn)	5.48
NC(=O)C(CNC(=O)Cc1ccc(F)cc1)Cc1ccc(F)cc1 (stereo not drawn)	2.63
O=C(N1CCOCC1)N1CCc2ncnc(NC3CC3)c2CC1	0
Cn1cccc1C(=O)N1CCn2cc(CNC(=O)CC3CC3)nc2C1	13.3
Clc1cc(CN2CCCC2Cn2cncn2)c2ncccc2c1 (stereo not drawn)	2.7
CCc1nnc2n1CCN(Cc1csc(-c3cnn(C)c3)n1)C2	12.5
COc1ccc(C(CNC(=O)Nc2cn[nH]c2)N2CCOCC2)cc1 (stereo not drawn)	7.79
Cc1nn(C)c(C)c1C1CCCN1CC(=O)Nc1ccncc1 (stereo not drawn)	-2.7
Cc1nn(C)c(N(C)C)c1CNC1CCc2c(F)cccc21 (stereo not drawn)	13.2
Cc1ccccc1C(=O)CN1C(=O)c2ccccc2CS1(=O)=O	-10.8
CS(=O)(=O)N1CCC(C(=O)NC(Cc2ccsc2)c2ccccn2)CC1 (stereo not drawn)	6.76
COc1cccc(Cc2nnc(SC3CCOC3=O)o2)c1 (stereo not drawn)	-2.67
Cc1ccc(N2CCC3(CC2)CC(OCC(=O)N(C)C)CO3)nn1 (stereo not drawn)	5.41
CC(NC(=O)NCc1cccnc1N1CCCCC1)c1nccs1 (stereo not drawn)	7.79
CCc1ccc(NS(=O)(=O)CC2=NC(=O)n3cccc3C2=O)cc1	-17.3
c1ncn(CC2CCCN(Cc3nc(C4CC4)no3)C2)n1 (stereo not drawn)	10.1
N#Cc1ccc(C(=O)N2CCC3(CC2)C(=O)Nc2ccccc23)cn1	8.11
Cc1ccc(-c2nc(CNCCn3cccn3)cs2)o1	-429
Cc1cnc2n(c1=O)CC(C(=O)Nc1ccccc1Cl)CS2 (stereo not drawn)	-2.74
CCn1c(N)nc2cc(C(=O)NCCc3ccccc3C)cnc21	13.7

SMILES	Percent Effect [%]
O=C(NCCCN1CCCC1)c1n[nH]c(=O)c2ccccc12	20.8
Cc1nc(CN2CCCC(NCCOCC(F)(F)F)C2)no1 (stereo not drawn)	7.59
O=C1C[C@H]2[C@@H](CCN2C(=O)c2ccccc2)N1CCN1CCOCC1	-2.74
CC(C)Oc1ncccc1CNC(=O)N1CCC(C(N)=O)C1 (stereo not drawn)	5.26
CNc1nc2c(c(C(=O)N3CCCC3)n1)CN(Cc1nccn1C)CC2	16.4
CC(C)NC(=O)c1sccc1N(C)S(=O)(=O)c1ccc(Cl)cc1	7.89
COc1nn(C)c2c1CCCN(C(=O)c1ccccc1)C2	2.7
COCC(=O)N1CC[C@@H]2O[C@H](COCc3ccncc3)CC[C@@H]21	18.9
Fc1ccc(-c2cnc(CN3CCCC3Cn3cccn3)o2)cc1 (stereo not drawn)	7.59
O=C(C1CC=CC1)N1CCc2c(COCc3ccncc3)cncc2C1	5.48
O=C(NCC(F)(F)F)NC1CCCc2c1cnn2CCO (stereo not drawn)	16
O=C(CCOc1ccccc1)N1CCC(Nc2cccnn2)CC1	13.2
Cc1cc(CN2CCN(c3ccc4nncn4n3)C(C)C2)no1 (stereo not drawn)	20.8
Cc1n[nH]c(C)c1C1COCCN1C(=O)Cc1cccc(F)c1 (stereo not drawn)	-2.74
CCC(C)(NCC(=O)Nc1ccccc1)c1nc(C)cs1 (stereo not drawn)	2.7
Cc1ccc(-c2nnc(CN3CCc4cnc(C)nc4C3)o2)cc1	0
Cc1cccc2c1OCCC2NCc1c(C)nn(C)c1N(C)C (stereo not drawn)	18.4
CC(C#N)CSc1ccccc1NCC(=O)NCc1ccccc1 (stereo not drawn)	-8.22
O=C(Cn1cc(I)cn1)N1CCCC1	-1.33
